# Assay outcomes deposited in PubChem BioAssay by National Center for Advancing Translational Sciences (NCATS).
# HCMV inh: human cytomegalovirus inhibition | HFF cells, HCMV-luciferase reporter, 72 h; hits give low values | 410,000 tested, 4.5% active | activity change, negative = inhibition, % at 57.5 µM; in the data active = activity change below about -60%; inconclusive = no clear call, values can overlap the other calls; inactive = above about -39%
#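 Luciferase read-out from HCMV-luciferase-infected HFFs (MOI 1 PFU/cell) 72 h post infection at 37C; compounds added after 16 h cell attachment; activity normalized between buffer-only basal and Salinomycin (10uM) inhibitor controls.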
# Pf growth 48h: P. falciparum growth inhibition at 48 hours (one generation); P. falciparum luciferase growth in erythrocytes, 48 h; Potency, µM (doses to about 28.7 µM), for the others: top-dose activity change, negative = inhibition, hits mostly inhibitors; 310,000 tested, 5.9% active; AID 504832; note: potency is the fitted concentration of half-maximal effect
#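 Parasite viability was followed by luminescence of a genomically integrated firefly luciferase. Cultures held 0.1% parasitemia at 2% hematocrit (final), incubated under 5% CO2 at 37 C.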
# HCV inh: blocks hepatitis C virus. Huh7.5.1 HCVcc-Cre infection, luciferase reporter, 44 h. Potency, µM (series often up to 41.8 µM), inactives show at the highest dose activity change, negative = inhibition, actives largely listed as inhibitors. 340,000 tested, 3.4% active; note: potency is the fitted concentration of half-maximal effect
#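 Compounds are dispensed onto cells plated 4 h earlier at 1,000 per well, with HCVcc-Cre virus (about 0.5 moi) added next. Following 44 h of culture, luminescent signal is measured for 15 sec after 15 min with substrate at room temperature.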
# Pf growth 96h: P. falciparum growth inhibition at 96 hours; P. falciparum luciferase reporter growth, 96 h; Potency, µM (doses to about 28.7 µM), inactives show top-dose activity change, negative = inhibition, hits mostly inhibitors; 320,000 tested, 6.9% active; AID 504834; note: potency is the fitted concentration of half-maximal effect
#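 Two-generation exposure (96 h) targets delayed-death phenotype. Reporter parasites carrying integrated firefly luciferase, in red cells at 2% hematocrit and 0.05% parasitemia final, kept at 37 C, 5% CO2; luminescence loss indicates inhibition.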
# An asterisk follows results filed as active; u = inconclusive; x = no result shown; + = active, no number; ! = not active in a repeat. In the library only some 13% were active in any assay of this set; here they are far more common. Unless noted, calls come from the whole dose curve; as a rule, active = well fitted inhibition curve with a large enough effect; inconclusive = small, poorly fitted or top-dose-only effect, or another doubt; inactive = no such curve, though single readings can be large or run the other way. % is set by controls: 0 for no effect and ±100 for the full control effect.
SMILES,HCMV inh,Pf growth 48h,HCV inh,Pf growth 96h
O=c1n(S(=O)(=O)c2cccc3cccnc23)c2ccccc2n1S(=O)(=O)c1cccc2cccnc12,-32,x,u,6.6µM*
CCOc1ccc(OCC)c(NC(=O)CN(C)S(=O)(=O)c2ccc3[nH]c(=O)oc3c2)c1,-24,x,x,x
CN1CCN(c2ncnc3scc(-c4ccccc4Cl)c23)CC1,-73*,u,-16%,5.9µM*
O=C(c1cc(F)cc(F)c1)N1CCC(c2nc(-c3ccc(S(=O)(=O)N4CCCC4)cc3)no2)CC1,-8,x,x,x
O=C(CCN1N=C(c2ccccc2)CCC1=O)NC1CCCCC1,-77*,x,x,x
CC1(C)CC(=O)C2=C(C1)NC(SCC(N)=O)=C(C#N)C21CCCCC1,-14,u,-2%,0.17µM*
COc1cccc(-c2nc(CS(=O)(=O)CC(=O)NC3CCCc4ccccc43)c(C)o2)c1 (centres undefined),u,x,11µM*,u
O=C(CC(=O)c1ccccc1)Nc1ccccc1C(F)(F)F,1,21%,-2%,12µM*
O=S(=O)(NCC1CCCO1)c1ccc(Cl)c2ccccc12 (centres undefined),-84*,x,x,x
CCCCN(CC)CCNC(=O)CCn1cnc2onc(-c3ccc(F)cc3)c2c1=O,-36,x,x,x
CN1CCN(c2ccc([N+](=O)[O-])cc2NC(=O)c2ccccc2Cl)CC1,22,12µM*,-19%,u
CC(=O)c1ccc(N2CCN(C(=O)C3CCCN(c4ncnc5c4nc4n5CCCCC4)C3)CC2)cc1 (centres undefined),9,13µM*,u,u
Cc1cccc(NC(=O)Cn2c(=O)ccc3cc(S(=O)(=O)N4CCCC4)ccc32)c1C,-5,x,x,x
CCN(CC)CCNC(=O)C(=O)Nc1ccc2c(c1)N(S(=O)(=O)c1cccs1)CCC2,-23,15µM*,u,u
CC(=O)Nc1ccc(NC(=O)C2CCN(c3ccc(C(F)(F)F)cn3)CC2)cc1,-67*,-7%,13µM*,26%
COc1ccc(Cl)cc1NC(=O)CN(C)C(=O)CCSc1ccc(C)cc1,u,12µM*,u,12µM*
CCOC(=O)c1ccc(N=C2C(=S)N(c3ccc(C(=O)OCC)cc3)C(=N)N2/N=C/c2ccccc2)cc1,-2,u,u,10µM*
O=[N+]([O-])c1cccc(S(=O)(=O)N2CCN(c3ccccn3)CC2)c1,-3,19%,8%,10µM*
O=C(O)c1ccccc1NC(=O)c1cc(-c2ccccc2)nc2ccccc12,u,4%,7%,-19%
CCN1CCN(c2ncc3c(n2)CCN(Cc2ccccc2C)C3)CC1,-5,x,x,x
CCn1c(C(=O)NCc2ccc(F)cc2)cc2oc3ccccc3c21,-69*,x,x,x
COC(=O)/C(=C(/F)Sc1cc(C)c(O)c(C)c1)C(F)(F)F,x,9.3µM*,10%,x
CCOc1ccc(CNC(=O)C2=Cc3cccc(OC)c3OC2)cc1,38,x,x,x
Cc1csc(-c2cc(C(=O)NCc3ccc(F)cc3)n[nH]2)c1,-64*,x,x,x
CCN(c1ccccc1)S(=O)(=O)c1cccc(C(=O)N2CCN(S(=O)(=O)c3ccccc3)CC2)c1,9,u,u,8.3µM*
SMILES,HCMV inh,Pf growth 48h,HCV inh,Pf growth 96h
Cc1nn2c(=O)cc(COc3ccc(/C=C(\C#N)C(=O)Nc4ccccc4)cc3Cl)nc2s1,-3,x,x,x
COc1c(C)cc(C(O)c2ncc(-c3ccccc3C)[nH]2)cc1C (centres undefined),36,x,x,x
CCc1ccc2oc(C(=O)Nc3ccccc3C(=O)OC)cc(=O)c2c1,12,x,x,x
Cn1c(=O)[nH]c(=O)c2c1nc(N1CCOCC1)n2CCc1ccccc1,-14,3%,7%,10%
COc1ccccc1N1CCN(C(=O)c2ccc3[nH]c4c(c3c2)CCCC4)CC1,-24,0%,u,12µM*
O=C(Cc1coc2ccc3ccccc3c12)N1CCc2ccccc21,-33,-13%,u,8.3µM*
